# From the supplement of paper PMC8728848
# Only a selection was taken, and the strongest signals are over-represented in it overall.
# Legend:
# Assay in all cases: glycan array binding signal (z-score within array); higher = stronger binding
# [1] = test system: Neu5Ac(a2-3)Gal(b1-4)GlcNAc(b1-3)Gal(b1-3)GlcNAc; conditions: glycan notation: IUPAC condensed, linker removed
# Procedure, shortened: (§1)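 From the Consortium for Functional Glycomics database, 3228 arrays were curated, keeping only those whose protein sequence was available. Binding is given as a within-array Z-score averaged across arrays sharing a protein sequence and across linkers. Negative Z-scores can be read as non-binding.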
# [2] = test system: Neu5Ac(a2-3)Gal(b1-4)GlcNAc(b1-2)Man(a1-3)[GlcNAc(b1-4)][Neu5Ac(a2-3)Gal(b1-4)GlcNAc(b1-2)Man(a1-6)]Man(b1-4)GlcNAc(b1-4)GlcNAc; conditions: glycan notation: IUPAC condensed, linker removed
# Procedure, shortened: as §1
# [3] = test system: Neu5Ac(a2-3)Gal(b1-4)GlcNAc(b1-2)Man(a1-3)[Neu5Ac(a2-3)Gal(b1-4)GlcNAc(b1-2)Man(a1-6)]Man(b1-4)GlcNAc(b1-4)[Fuc(a1-6)]GlcNAc; conditions: glycan notation: IUPAC condensed, linker removed; mutation: R125K
# Procedure, shortened: as §1
# [4] = test system: Neu5Ac(a2-3)Gal(b1-4)GlcNAc(b1-2)[Neu5Ac(a2-3)Gal(b1-4)GlcNAc(b1-4)]Man(a1-3)[GlcNAc(b1-4)][Neu5Ac(a2-3)Gal(b1-4)GlcNAc(b1-4)Man(a1-6)]Man(b1-4)GlcNAc(b1-4)GlcNAc; conditions: glycan notation: IUPAC condensed, linker removed; mutation: R125K
# Procedure, shortened: as §1
# [5] = test system: Neu5Ac(a2-3)Gal(b1-4)GlcNAc(b1-2)[Neu5Ac(a2-3)Gal(b1-4)GlcNAc(b1-6)]Man(a1-6)[Neu5Ac(a2-3)Gal(b1-4)GlcNAc(b1-2)Man(a1-3)]Man(b1-4)GlcNAc(b1-4)GlcNAc; conditions: glycan notation: IUPAC condensed, linker removed
# Procedure, shortened: as §1
# [6] = test system: Neu5Ac(a2-3)Gal(b1-4)GlcNAc(b1-3)Gal(b1-4)GlcNAc(b1-2)Man(a1-3)[Neu5Ac(a2-3)Gal(b1-4)GlcNAc(b1-3)Gal(b1-4)GlcNAc(b1-2)Man(a1-6)]Man(b1-4)GlcNAc(b1-4)GlcNAc; conditions: glycan notation: IUPAC condensed, linker removed; mutation: R125K
# Procedure, shortened: as §1
# [7] = test system: Neu5Ac(a2-3)Gal(b1-4)GlcNAc(b1-3)Gal(b1-4)GlcNAc(b1-3)Gal(b1-4)GlcNAc; conditions: glycan notation: IUPAC condensed, linker removed
# Procedure, shortened: as §1
# [8] = test system: Neu5Ac(a2-3)Gal(b1-4)GlcNAc(b1-3)Gal(b1-4)GlcNAc(b1-3)[Neu5Ac(a2-3)Gal(b1-4)GlcNAc(b1-3)Gal(b1-4)GlcNAc(b1-6)]GalNAc; conditions: glycan notation: IUPAC condensed, linker removed
# Procedure, shortened: as §1
# [9] = test system: Neu5Ac(a2-3)Gal(b1-4)GlcNAc(b1-3)[Neu5Ac(a2-3)Gal(b1-4)GlcNAc(b1-6)]GalNAc; conditions: glycan notation: IUPAC condensed, linker removed
# Procedure, shortened: as §1
# [10] = test system: Neu5Ac(a2-3)Gal(b1-4)GlcNAc(b1-2)Man(a1-3)[Neu5Ac(a2-6)Gal(b1-4)GlcNAc(b1-2)Man(a1-6)]Man(b1-4)GlcNAc(b1-4)GlcNAc; conditions: glycan notation: IUPAC condensed, linker removed
# Procedure, shortened: as §1
# [11] = test system: Neu5Ac(a2-3)Gal(b1-4)GlcNAc(b1-3)Gal(b1-4)GlcNAc(b1-3)Gal(b1-4)GlcNAc(b1-2)Man(a1-3)[Neu5Ac(a2-3)Gal(b1-4)GlcNAc(b1-3)Gal(b1-4)GlcNAc(b1-3)Gal(b1-4)GlcNAc(b1-2)Man(a1-6)]GalNAc; conditions: glycan notation: IUPAC condensed, linker removed
# Procedure, shortened: as §1
# [12] = test system: Neu5Ac(a2-3)Gal(b1-4)GlcNAc(b1-6)[Neu5Ac(a2-3)Gal(b1-3)]GalNAc; conditions: glycan notation: IUPAC condensed, linker removed
# Procedure, shortened: as §1
# [13] = test system: Neu5Ac(a2-3)Gal(b1-4)GlcNAc6S; conditions: glycan notation: IUPAC condensed, linker removed
# Procedure, shortened: as §1
# [14] = test system: Neu5Ac(a2-3)Gal(b1-4)GlcNAc(b1-2)Man(a1-3)[GlcNAc(b1-2)Man(b1-4)GlcNAc(b1-2)Man(a1-6)]Man(b1-4)GlcNAc(b1-4)GlcNAc; conditions: glycan notation: IUPAC condensed, linker removed
# Procedure, shortened: as §1
# [15] = test system: Neu5Ac(a2-3)Gal(b1-4)GlcNAc(b1-3)Gal(b1-4)GlcNAc; conditions: glycan notation: IUPAC condensed, linker removed
# Procedure, shortened: as §1
# [16] = test system: Neu5Ac(a2-3)Gal(b1-4)GlcNAc(b1-3)Gal(b1-4)[Fuc(a1-3)]GlcNAc; conditions: glycan notation: IUPAC condensed, linker removed
# Procedure, shortened: as §1
# [17] = test system: Neu5Ac(a2-3)Gal(b1-4)GlcNAc(b1-6)[Gal(b1-3)]GalNAc; conditions: glycan notation: IUPAC condensed, linker removed
# Procedure, shortened: as §1
# [18] = test system: Neu5Ac(a2-3)Gal(b1-4)GlcNAc(b1-2)[Neu5Ac(a2-3)Gal(b1-4)GlcNAc(b1-4)]Man(a1-3)[GlcNAc(b1-4)][Neu5Ac(a2-3)Gal(b1-4)GlcNAc(b1-2)[Neu5Ac(a2-3)Gal(b1-4)GlcNAc(b1-6)]Man(a1-6)]Man(b1-4)GlcNAc(b1-4)GlcNAc; conditions: glycan notation: IUPAC condensed, linker removed
# Procedure, shortened: as §1
# [19] = test system: Neu5Ac(a2-3)Gal(b1-4)GlcNAc(b1-3)Gal; conditions: glycan notation: IUPAC condensed, linker removed
# Procedure, shortened: as §1
# [20] = test system: Neu5Ac(a2-3)Gal(b1-4)GlcNAc(b1-6)GalNAc; conditions: glycan notation: IUPAC condensed, linker removed
# Procedure, shortened: as §1
# PILRa (Mus musculus), Q2YSF3, sequence (Q2YSF3 entry or part of it): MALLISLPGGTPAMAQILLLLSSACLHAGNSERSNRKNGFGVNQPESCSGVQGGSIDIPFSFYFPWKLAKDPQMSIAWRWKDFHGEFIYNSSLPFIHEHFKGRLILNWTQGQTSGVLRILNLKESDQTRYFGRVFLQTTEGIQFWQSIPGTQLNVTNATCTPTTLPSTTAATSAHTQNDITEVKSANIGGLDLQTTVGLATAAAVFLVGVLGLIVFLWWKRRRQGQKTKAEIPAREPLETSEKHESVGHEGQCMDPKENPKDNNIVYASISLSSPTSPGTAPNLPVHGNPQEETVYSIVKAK
# Avaren (Actinomycete K97), sequence (chain, as listed by the source): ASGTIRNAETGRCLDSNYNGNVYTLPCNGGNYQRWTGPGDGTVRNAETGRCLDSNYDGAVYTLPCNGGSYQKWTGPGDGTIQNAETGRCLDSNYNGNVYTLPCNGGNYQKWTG
# 6RG (Lolium perenne), sequence (chain, as listed by the source): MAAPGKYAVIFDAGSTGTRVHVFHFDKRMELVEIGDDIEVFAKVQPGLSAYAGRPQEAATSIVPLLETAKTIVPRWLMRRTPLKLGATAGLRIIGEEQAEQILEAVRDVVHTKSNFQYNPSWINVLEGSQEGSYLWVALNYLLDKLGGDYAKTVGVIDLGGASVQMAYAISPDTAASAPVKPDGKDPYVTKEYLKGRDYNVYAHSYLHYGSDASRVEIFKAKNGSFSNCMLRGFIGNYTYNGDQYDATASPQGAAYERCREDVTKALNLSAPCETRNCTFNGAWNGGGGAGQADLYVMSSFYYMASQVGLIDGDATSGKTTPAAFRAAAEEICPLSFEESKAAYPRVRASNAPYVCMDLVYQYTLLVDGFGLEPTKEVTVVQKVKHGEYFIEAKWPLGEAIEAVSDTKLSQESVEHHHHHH
# C3b (Homo sapiens), P01024, sequence (P01024 23-667): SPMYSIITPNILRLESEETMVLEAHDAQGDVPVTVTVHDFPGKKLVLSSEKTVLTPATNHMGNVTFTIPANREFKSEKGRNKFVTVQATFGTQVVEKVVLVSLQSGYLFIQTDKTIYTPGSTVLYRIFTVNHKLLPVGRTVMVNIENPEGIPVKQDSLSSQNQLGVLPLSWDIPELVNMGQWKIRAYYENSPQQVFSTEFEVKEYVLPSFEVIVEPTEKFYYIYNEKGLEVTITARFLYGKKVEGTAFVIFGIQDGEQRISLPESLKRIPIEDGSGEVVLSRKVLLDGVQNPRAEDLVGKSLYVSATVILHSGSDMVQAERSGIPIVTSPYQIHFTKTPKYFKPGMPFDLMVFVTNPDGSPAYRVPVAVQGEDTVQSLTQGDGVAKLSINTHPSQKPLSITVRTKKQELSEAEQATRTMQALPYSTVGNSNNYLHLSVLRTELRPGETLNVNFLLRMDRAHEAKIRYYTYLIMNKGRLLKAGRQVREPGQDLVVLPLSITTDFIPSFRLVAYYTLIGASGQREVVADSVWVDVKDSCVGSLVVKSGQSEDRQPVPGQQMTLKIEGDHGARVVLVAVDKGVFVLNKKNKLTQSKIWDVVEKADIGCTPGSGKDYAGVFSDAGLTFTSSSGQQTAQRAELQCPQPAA
# CHT (Homo sapiens), sequence (chain, as listed by the source): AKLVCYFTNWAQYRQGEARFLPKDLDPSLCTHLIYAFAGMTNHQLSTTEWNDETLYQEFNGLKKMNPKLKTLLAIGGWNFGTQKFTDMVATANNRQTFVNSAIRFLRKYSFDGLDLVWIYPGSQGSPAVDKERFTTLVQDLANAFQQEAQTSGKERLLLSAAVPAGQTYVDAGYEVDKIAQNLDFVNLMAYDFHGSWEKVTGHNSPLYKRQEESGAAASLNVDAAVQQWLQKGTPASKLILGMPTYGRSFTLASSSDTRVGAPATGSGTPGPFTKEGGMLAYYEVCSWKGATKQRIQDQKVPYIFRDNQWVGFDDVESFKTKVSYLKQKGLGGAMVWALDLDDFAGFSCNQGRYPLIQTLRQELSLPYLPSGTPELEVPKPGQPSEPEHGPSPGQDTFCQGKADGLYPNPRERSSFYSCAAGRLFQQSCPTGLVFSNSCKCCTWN
# PILRb (Mus musculus), Q2YSF2, sequence (Q2YSF2 entry or part of it): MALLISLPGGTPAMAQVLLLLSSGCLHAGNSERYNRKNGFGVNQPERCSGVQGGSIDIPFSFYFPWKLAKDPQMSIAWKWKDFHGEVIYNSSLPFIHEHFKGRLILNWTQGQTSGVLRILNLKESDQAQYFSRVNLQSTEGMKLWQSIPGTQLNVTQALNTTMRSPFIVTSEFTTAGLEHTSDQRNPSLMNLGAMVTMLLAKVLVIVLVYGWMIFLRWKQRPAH
# Neurocan (Homo sapiens), O14594, sequence (O14594 other isoform, or with tags, fused parts or gaps): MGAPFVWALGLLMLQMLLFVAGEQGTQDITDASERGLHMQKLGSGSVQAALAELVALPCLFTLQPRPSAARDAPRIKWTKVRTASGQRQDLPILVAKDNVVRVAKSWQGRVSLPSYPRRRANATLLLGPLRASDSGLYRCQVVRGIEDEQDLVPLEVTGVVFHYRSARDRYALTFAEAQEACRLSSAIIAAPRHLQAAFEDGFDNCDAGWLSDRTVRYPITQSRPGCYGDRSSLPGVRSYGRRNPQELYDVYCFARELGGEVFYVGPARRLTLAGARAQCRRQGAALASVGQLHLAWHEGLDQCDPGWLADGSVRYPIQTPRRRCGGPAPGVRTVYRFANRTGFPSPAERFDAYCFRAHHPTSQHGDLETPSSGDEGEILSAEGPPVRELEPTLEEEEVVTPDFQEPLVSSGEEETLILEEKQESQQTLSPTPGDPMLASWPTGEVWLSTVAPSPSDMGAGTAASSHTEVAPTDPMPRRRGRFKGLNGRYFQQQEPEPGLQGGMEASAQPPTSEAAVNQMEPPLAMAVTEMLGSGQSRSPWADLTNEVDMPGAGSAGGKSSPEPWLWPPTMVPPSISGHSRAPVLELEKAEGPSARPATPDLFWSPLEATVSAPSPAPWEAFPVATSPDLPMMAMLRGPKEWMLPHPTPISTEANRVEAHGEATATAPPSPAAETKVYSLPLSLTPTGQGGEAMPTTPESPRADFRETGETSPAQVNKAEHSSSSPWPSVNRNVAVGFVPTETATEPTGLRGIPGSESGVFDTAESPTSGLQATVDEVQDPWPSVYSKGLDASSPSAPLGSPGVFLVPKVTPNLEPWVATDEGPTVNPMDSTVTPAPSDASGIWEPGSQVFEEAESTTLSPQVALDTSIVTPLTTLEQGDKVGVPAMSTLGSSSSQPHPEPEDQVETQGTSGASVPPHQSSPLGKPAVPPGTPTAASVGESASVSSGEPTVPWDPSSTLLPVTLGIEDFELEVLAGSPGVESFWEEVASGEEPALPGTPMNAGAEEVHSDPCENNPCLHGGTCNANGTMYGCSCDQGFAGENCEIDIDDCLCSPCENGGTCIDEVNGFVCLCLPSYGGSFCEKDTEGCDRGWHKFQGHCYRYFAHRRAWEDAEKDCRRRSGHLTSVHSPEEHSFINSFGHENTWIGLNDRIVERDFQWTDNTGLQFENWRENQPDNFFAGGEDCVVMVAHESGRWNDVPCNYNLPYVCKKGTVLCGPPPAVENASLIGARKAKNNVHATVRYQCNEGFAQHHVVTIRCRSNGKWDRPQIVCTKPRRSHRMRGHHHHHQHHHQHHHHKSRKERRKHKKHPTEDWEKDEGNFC
substance,measurement,setting,value
"Neurocan (Homo sapiens), O14594",glycan array binding signal (z-score),[1],0.948
"Siglec-8 (Homo sapiens), Q9NYZ4",glycan array binding signal (z-score),[2],-0.203
same,glycan array binding signal (z-score),[3],0.029
same,glycan array binding signal (z-score),[4],0.406
same,glycan array binding signal (z-score),[5],0.635
same,glycan array binding signal (z-score),[6],-0.161
same,glycan array binding signal (z-score),[7]; mutation: R125K,-0.378
same,glycan array binding signal (z-score),[8],-0.138
same,glycan array binding signal (z-score),[9],-0.207
Avaren (Actinomycete K97),glycan array binding signal (z-score),[10],-0.137
same,glycan array binding signal (z-score),[11],0.039
same,glycan array binding signal (z-score),[12],-0.138
same,glycan array binding signal (z-score),[13],-0.116
CHT (Homo sapiens),glycan array binding signal (z-score),"[13]; mutation: D138V, E140I",-0.118
"PILRa (Mus musculus), Q2YSF3",glycan array binding signal (z-score),[14],-0.185
same,glycan array binding signal (z-score),[15],1.21
same,glycan array binding signal (z-score),[12],-0.272
6RG (Lolium perenne),glycan array binding signal (z-score),[10],-0.191
same,glycan array binding signal (z-score),[16],-0.244
same,glycan array binding signal (z-score),[17],-0.075
MpAFP RI GFP (Marinomonas primoryensis),glycan array binding signal (z-score),[18],-0.808
same,glycan array binding signal (z-score),[19],-0.665
same,glycan array binding signal (z-score),[20],-0.342
"C3b (Homo sapiens), P01024",glycan array binding signal (z-score),[7],0.362
same,glycan array binding signal (z-score),[15],-0.787
"PILRb (Mus musculus), Q2YSF2",glycan array binding signal (z-score),[14],-0.119
